Measurements: PubChem BioAssay AID1362 (SRMLSC, 2008)
Hit rate of the full screen: of about 190,000 compounds, about 4,000 (2.1%) were called active. No stated cut-off is given here; in the data, active means inhibition above about 58%; inactive means the rest, inconclusive results apart; tested in S. cerevisiae. Only a selection was taken, and actives are over-represented in it overall.

Test: growth inhibition of WT strain, primary screen, mitochondrial fusion inhibitor project, WT and mutant strains, chemical genetic (AID 1362)
Settings: mitochondrial fusion phenotypic screen, at 10 µM
[1] = WT strain, growth inhibition, stronger effect = higher value

| SMILES | inhibition [1] | inhibition (mutant strain inhibition) [%] |
| --- | --- | --- |
| Cc1ccc(Nc2ccc(C(N)=O)cc2[N+](=O)[O-])cc1 | 2.16% (inactive) | -8.75 |
| CC1Cc2ccccc2N1C(=O)CSc1nnc(C2CC2)n1C (stereo not drawn) | -5.06% (inactive) | 2.15 |
| CN(C)CCCN(C(=O)COc1ccccc1)c1nc2c(Cl)cccc2s1 | -5.71% (inactive) | 13.3 |
| C=CCn1c(=NC(=O)c2cccs2)sc2cc(NC(C)=O)ccc21 | -0.58% (inactive) | 5.07 |
| O=C(CCn1c(=S)[nH]c2ccccc2c1=O)NCCCN1CCCC1=O | -5% (inactive) | -5.53 |
| CCOC(=O)C1CCc2nc3ccccc3c(=O)n21 (stereo not drawn) | 96.7% (active) | 18.1 |
| CC(O)CNCCOc1cccc(Oc2ccccc2)c1 (stereo not drawn) | -0.49% (inactive) | 17.6 |
| COc1ccc(OC)c(Cc2nnc(CCC(=O)NC3CCCC3)o2)c1 | -6.11% (inactive) | 1.25 |
| Clc1cccc(N=C2NN=C(c3ccc4c(c3)OCCO4)CS2)c1 | 67.3% (active) | 17 |
| Cc1[nH]n(-c2cccc(Cl)c2)c(=O)c1-c1ccc(Cl)cc1 | 81.8% (active) | 74.9 |
| CCOc1ccccc1NC(=O)Nc1cc(OC)ccc1OC | -4.32% (inactive) | 11.2 |
| CCc1ccc(OCC(=O)OCC(=O)c2c(N)n(C)c(=O)n(C)c2=O)cc1 | -10.7% (inactive) | -9.86 |
| CC1CCN(c2ccc([N+](=O)[O-])cc2C(N)=O)CC1 | 3.04% (inactive) | -16.1 |
| Cc1ccc(CN(Cc2cccnc2)C(=S)Nc2cccc(Cl)c2C)cc1 | 73.9% (active) | 36.3 |
| COCc1nnc(NC(=O)CS(=O)(=O)Cc2ccccc2)s1 | -3.35% (inactive) | -9.06 |
| CCCc1cc(-c2n[nH]c(=S)n2Cc2ccccc2)cs1 | 65.6% (active) | 36.1 |
| CS(=O)(=O)N(CC(=O)N/N=C/c1ccccn1)c1ccc(Oc2ccccc2)cc1 | 13% (inactive) | 10.6 |
| COc1ccc(OC)c(C(=O)c2ccc(C(=O)N3CCN(Cc4csc(C)n4)CC3)cc2)c1 | -23% (inactive) | 5.3 |
| Cc1ccc(NC(=O)CN(C)Cc2ccc(F)cc2)c([N+](=O)[O-])c1 | 22% (inactive) | 0.15 |
| COc1cc(NC(=O)c2ccccc2NS(=O)(=O)c2ccc(Cl)s2)cc(OC)c1 | 67.2% (active) | 46.5 |
| Cc1cccc(C)c1NC(=S)N(Cc1cccnc1)Cc1ccccc1Cl | -4.3% (inactive) | -19.8 |

| SMILES | inhibition [1] | inhibition (mutant strain inhibition) [%] |
| --- | --- | --- |
| COc1cccc(C(=O)Oc2cc(C)[nH]c(=O)c2[N+](=O)[O-])c1 | 15.8% (inactive) | -9.84 |
| Cc1ccc(S(=O)(=O)Nc2nc(N)n(-c3ccccc3)n2)cc1 | -0.46% (inactive) | 3.67 |
| Cc1cc(=O)oc(C)c1C(=O)NCCN(C)Cc1ccccc1 | -0.58% (inactive) | 11.8 |
| CCc1cccc(C)c1NC(=S)N(CCCN1CCN(C)CC1)Cc1cccs1 | 4.55% (inactive) | 8.76 |
| CC(C)OCC(O)CN1CCN(C(c2ccccc2)c2ccccc2)CC1 (stereo not drawn) | 11% (inactive) | 3.96 |
| Cc1coc(C)c1C(=O)CC1(O)C(=O)N(C)c2ccc(Cl)cc21 (stereo not drawn) | 5.13% (inactive) | 0.33 |
| O=c1c2ccccc2[nH]c(=S)n1CCN1CCC(=C(c2ccc(F)cc2)c2ccc(F)cc2)CC1 | 77.9% (active) | 62.2 |
| Cc1ccc(-c2csc(N(Cc3ccco3)C(=O)c3cccs3)n2)cc1 | 67.6% (active) | 34.4 |
| C=CCOc1c(CNn2cn[nH]c2=S)cccc1OC | -4.69% (inactive) | -6.27 |
| CCCCc1nnc(NC(=O)CSc2nc(N)cc(=O)[nH]2)s1 | -9.03% (inactive) | -14.2 |
| COc1cccc(-c2cnc(OC(C)(C)C)nc2OC(C)(C)C)c1 | 84.1% (active) | 27.8 |
| NS(=O)(=O)c1ccc(NC(=S)NC(=O)c2cccnc2)cc1 | -6.97% (inactive) | -10.8 |
| Cc1nn(Cc2ccccc2)c(C)c1C(=O)NCCN1C(=O)S/C(=C\c2ccc(F)cc2)C1=O | 0.77% (inactive) | 0.61 |
| CC(C)(C)Oc1ncc(Br)c(OC(C)(C)C)n1 | 18.5% (inactive) | 15.1 |
| O=C(NC1CC1)c1ccc(-c2ccccc2)cc1 | -18.3% (inactive) | 8.3 |
| CC(C)c1nc(CNC(=O)CC2C(=O)NCCN2Cc2ccoc2)cs1 (stereo not drawn) | 1.8% (inactive) | 0.76 |
| Fc1ccc(N2CCN(Cc3cnc(Oc4ccc(Br)cc4)s3)CC2)cc1 | 59% (active) | 34 |
| COc1ccc2[nH]c(C)c(CCN(Cc3cccs3)C(=S)Nc3ccccc3OC)c2c1 | 10.9% (inactive) | 3.89 |
| O=c1cnnc(Nc2ccccc2F)[nH]1 | -19.8% (inactive) | -21.4 |
| COc1ccc(/C=N/NC(=O)CNC(=O)c2ccc(S(=O)(=O)N3CCCC3)cc2)c(OC)c1 | 7.02% (inactive) | 8.18 |
| Clc1ncn(CCOc2ccccc2)c1Cl | -14.3% (inactive) | -12.6 |

| SMILES | inhibition [1] | inhibition (mutant strain inhibition) [%] |
| --- | --- | --- |
| COCC(C)NCc1cc(Br)ccc1OC (stereo not drawn) | 7.52% (inactive) | 7.1 |
| COC(=O)c1ccc(C2C3=C(Nc4nnnn42)c2ccccc2OC3)cc1 (stereo not drawn) | 98.5% (active) | -8.54 |
| CC(=O)c1ccc(N2CCN(CC(=O)Nc3ccccc3N3CCOCC3)CC2)cc1 | -16% (inactive) | 4.64 |
| CCn1c(SCC(=O)Nc2cc(C)ccc2C)nnc1-c1cnccn1 | 62.3% (active) | 14.8 |
| Cc1ccccc1CN1C[C@@H]2C[C@@H](c3ccc4nsnc4c3)N3CCC[C@@]23C1=O | 7.94% (inactive) | 5.04 |
| CCN(CC)CCNC(=O)c1ccc(NS(=O)(=O)c2ccc3c(c2)OCCO3)cc1 | -8.91% (inactive) | 1.15 |
| CCC(=O)Nc1nc2ccccc2n1Cc1ccccc1C | 32.7% (inactive) | 38.1 |
| O=C(NC1CC1)C1CCCN(C(=O)NC2CCCCC2)C1 (stereo not drawn) | -6.93% (inactive) | -6.42 |
| COC(=O)C1=C(N)Oc2c(oc(CO)cc2=O)C1c1c(F)cccc1Cl (stereo not drawn) | -8.54% (inactive) | -4.27 |
| CC(=O)N1CCN(S(=O)(=O)c2c(F)cc(F)c(Cl)c2F)CC1 | -3.19% (inactive) | 3.15 |
| CCc1ccc(Oc2nc([N+](=O)[O-])nn2C)cc1 | 3.07% (inactive) | 19 |
| CCCc1ccc(OCC(=O)NNC(=S)NC(=O)c2ccco2)cc1 | 87.8% (inactive) | 88.2 |
| O=C(Nc1ccc2ccccc2c1)/C(=C/c1cccc(Br)c1)NC(=O)c1ccco1 | 17.2% (inactive) | 10.9 |
| CCC(=O)c1ccc(OCC(O)CN2CCN(c3cccc(C(F)(F)F)c3)CC2)cc1 (stereo not drawn) | 10.7% (inactive) | 17.1 |
| CCOC(=O)C1CCCN(C(=O)c2cccc(S(=O)(=O)N3CCOCC3)c2)C1 (stereo not drawn) | -0.28% (inactive) | -18.7 |
| Cc1ccc(C)c(NC(=S)NNC(=O)c2csc(C)c2)c1 | -2.09% (inactive) | -14.4 |
| Cc1ccc(-c2csc(NC(=O)c3cccs3)n2)cc1 | 22.4% (inactive) | 16.9 |
| O=C(NCCCN1CCOCC1)c1ccccc1NS(=O)(=O)c1ccc(F)cc1 | -8.48% (inactive) | 6.56 |
| O=C(O)CCC(=O)NCc1ccc2[nH]c3c(c2c1)CCCC3 | 16.4% (inactive) | 10.2 |
| COc1cccc(CNC(=O)Cc2csc(Nc3nc(=S)[nH]c4ccccc34)n2)c1 | 2.48% (inactive) | 7.91 |
| NC1=NC2(CCCCC2)N(c2ccc(F)cc2F)C(N)=N1 | -0.71% (inactive) | -2.91 |

| SMILES | inhibition [1] | inhibition (mutant strain inhibition) [%] |
| --- | --- | --- |
| Cc1cccc(NC(=S)Nc2ccc3cn[nH]c3c2)c1 | 3.94% (inactive) | -1.45 |
| COc1ccc(N2CCN(C(=O)COc3ccc4c(C)cc(=O)oc4c3)CC2)cc1 | -1.11% (inactive) | -11.1 |
| O=C1/C(=C/c2cccs2)CCC1C1CCCC1 (stereo not drawn) | 9.28% (inactive) | 37.2 |
| COc1cccc(/C=N/Nc2cc(C)nc(-c3ccccc3O)n2)c1O | 51.6% (inactive) | 48.3 |
| CCOc1ccc(C2c3[nH]c4ccccc4c3CCN2Cc2cn(CC)nc2C)cc1 (stereo not drawn) | 36% (inactive) | 39.9 |
| Cc1ccc(OCC(=O)N/N=C/c2ccncc2)cc1 | -0.91% (inactive) | -0.34 |
| O=C(Nc1cccc(O)c1)c1ccc(C(=O)c2ccccc2)o1 | -18.9% (inactive) | 0.34 |
| CC(Sc1nc2ccccc2c(=O)n1Cc1ccco1)C(=O)c1ccccc1 (stereo not drawn) | 69.4% (active) | 31.3 |
| COc1ccccc1NC(=S)N1CCN(C(c2ccccc2)c2ccccc2)CC1 | 58.8% (active) | 38.3 |
| COCCC(=O)Nc1ccc2c(c1)CN(C(=O)CCOC)CC2 | -15.9% (inactive) | -11.2 |
| CCOC(=O)c1cc(-c2ccc(F)cc2)n(CC(=O)NCc2ccccn2)c1C | -1.19% (inactive) | 1.72 |
| CS(=O)(=O)N(Cc1ccccc1Cl)c1ccc(C(=O)NCc2cccnc2)cc1 | 1.43% (inactive) | 5.31 |
| COC(=O)c1sccc1NC(=O)c1csc2c1CCCC2 | 71.3% (active) | 48.8 |
| COc1cc(Cl)c(C)cc1NC(=O)CSc1nnc(-c2cccnc2)n1Cc1ccco1 | 2.54% (inactive) | 2.3 |
| O=C(CCCn1c(=O)c2sccc2n(CC(=O)NCC2CCCO2)c1=O)NCc1ccco1 (stereo not drawn) | 2.48% (inactive) | 3.2 |
| O=C(NNC(=O)C1CCN(c2ncccn2)CC1)c1ccccc1 | -10.9% (inactive) | -13.4 |
| C=CCn1c(N)c(C(=O)OCC(C)C)c2nc3ccccc3nc21 | 66.3% (active) | -15.2 |
| Cc1ccc(C(=O)/C=C/c2c(C)nn(-c3ccccc3)c2Cl)cc1 | 59.5% (active) | -6.72 |
| CCCn1nc(C(=O)N2CCCc3ccccc32)c2ccccc2c1=O | 9.04% (inactive) | 8.88 |
| COc1cccc(CNc2nc3nc4c(c(=O)n3[nH]2)CCC4)c1 | -0.87% (inactive) | -10.6 |
| Cc1ccccc1C(=O)OC1OC(=O)C(Cl)=C1Nc1ccccc1 (stereo not drawn) | 31% (inactive) | 3.24 |
